The values below come from article PMC7862700, “An all-to-all approach to the identification of sequence-specific readers for epigenetic DNA modifications on cytosine”.

What all share (assay): DAPPL (digital affinity profiling via proximity ligation, sequencing); 10 mM Tris-HCl pH 7.5, 50 mM NaCl, 1 mM DTT, 4% glycerol, room temperature, 30 min; GST-TFs on glutathione beads, 16-mer random dsDNA library, 0.1% formaldehyde crosslink after washing; high values mean tight binding
Test [1] addresses T1, FLI1 (Homo sapiens, UniProt Q01543 1-452).
T1 sequence: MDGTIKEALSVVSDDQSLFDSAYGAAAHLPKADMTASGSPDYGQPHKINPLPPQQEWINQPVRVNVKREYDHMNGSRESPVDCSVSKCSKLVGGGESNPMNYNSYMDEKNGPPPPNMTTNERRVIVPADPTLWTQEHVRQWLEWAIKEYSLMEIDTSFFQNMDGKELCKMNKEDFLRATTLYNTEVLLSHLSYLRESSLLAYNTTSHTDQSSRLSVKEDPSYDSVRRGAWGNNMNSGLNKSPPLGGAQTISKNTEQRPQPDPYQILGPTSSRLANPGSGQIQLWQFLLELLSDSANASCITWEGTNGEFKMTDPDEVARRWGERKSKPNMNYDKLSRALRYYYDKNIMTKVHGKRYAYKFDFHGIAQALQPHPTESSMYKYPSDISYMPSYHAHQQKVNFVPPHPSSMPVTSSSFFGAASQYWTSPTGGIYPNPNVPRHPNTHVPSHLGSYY
The settings on record: protein: recombinant; tags: N-terminal GST; dsDNA, one strand shown. The procedure, abridged:
(§1)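 A tag-only sample was pooled with DNA-barcoded human transcription factors that had been expressed in yeast as GST fusions and captured on glutathione beads. The pools were incubated for 30 min at room temperature with 200 nmole of a random double-stranded 16-mer DNA library in Tris/NaCl/DTT/glycerol buffer, then washed, crosslinked with 0.1% formaldehyde, proximity-ligated (BsaI/T4 ligase, 1 h, 37 °C), PCR-amplified and sequenced on an Illumina NextSeq500. Binding signal is each hexamer's read frequency for a factor divided by its frequency for the tag-only sample.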

Test [2] addresses T2, ELK1 (Homo sapiens, UniProt P19419 1-428).
T2 sequence: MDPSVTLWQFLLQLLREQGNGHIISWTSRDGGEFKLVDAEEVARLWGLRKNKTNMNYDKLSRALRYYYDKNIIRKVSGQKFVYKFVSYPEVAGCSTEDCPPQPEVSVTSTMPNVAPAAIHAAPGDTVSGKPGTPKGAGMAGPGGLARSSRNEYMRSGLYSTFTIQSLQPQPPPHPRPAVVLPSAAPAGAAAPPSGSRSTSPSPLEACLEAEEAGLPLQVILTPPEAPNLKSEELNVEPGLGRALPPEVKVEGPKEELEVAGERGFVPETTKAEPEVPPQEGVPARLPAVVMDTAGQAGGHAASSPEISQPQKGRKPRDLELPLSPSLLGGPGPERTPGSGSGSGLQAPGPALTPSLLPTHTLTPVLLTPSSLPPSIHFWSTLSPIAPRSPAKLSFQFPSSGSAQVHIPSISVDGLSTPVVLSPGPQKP
The settings on record: protein: recombinant; tags: N-terminal GST; dsDNA, one strand shown. In a few lines:
as §1

Test [3] has as its target T3, GABPA (Homo sapiens, UniProt Q06546 1-454).
T3 sequence: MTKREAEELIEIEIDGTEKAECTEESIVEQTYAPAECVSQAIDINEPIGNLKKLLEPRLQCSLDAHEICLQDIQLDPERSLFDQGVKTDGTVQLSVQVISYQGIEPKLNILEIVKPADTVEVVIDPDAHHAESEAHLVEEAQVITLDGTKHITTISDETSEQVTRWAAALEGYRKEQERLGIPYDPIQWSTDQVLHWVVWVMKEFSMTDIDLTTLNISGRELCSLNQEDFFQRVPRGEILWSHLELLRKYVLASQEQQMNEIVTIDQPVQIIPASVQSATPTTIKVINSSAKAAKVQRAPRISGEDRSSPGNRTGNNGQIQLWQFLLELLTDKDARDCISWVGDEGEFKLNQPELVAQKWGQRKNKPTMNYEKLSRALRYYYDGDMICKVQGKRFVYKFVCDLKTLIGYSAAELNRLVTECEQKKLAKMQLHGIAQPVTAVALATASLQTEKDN
The settings on record: protein: recombinant; tags: N-terminal GST; dsDNA, one strand shown. In a few lines:
as §1

Test [4] concerns the target T4, ERG (Homo sapiens, UniProt P11308 1-479).
T4 sequence: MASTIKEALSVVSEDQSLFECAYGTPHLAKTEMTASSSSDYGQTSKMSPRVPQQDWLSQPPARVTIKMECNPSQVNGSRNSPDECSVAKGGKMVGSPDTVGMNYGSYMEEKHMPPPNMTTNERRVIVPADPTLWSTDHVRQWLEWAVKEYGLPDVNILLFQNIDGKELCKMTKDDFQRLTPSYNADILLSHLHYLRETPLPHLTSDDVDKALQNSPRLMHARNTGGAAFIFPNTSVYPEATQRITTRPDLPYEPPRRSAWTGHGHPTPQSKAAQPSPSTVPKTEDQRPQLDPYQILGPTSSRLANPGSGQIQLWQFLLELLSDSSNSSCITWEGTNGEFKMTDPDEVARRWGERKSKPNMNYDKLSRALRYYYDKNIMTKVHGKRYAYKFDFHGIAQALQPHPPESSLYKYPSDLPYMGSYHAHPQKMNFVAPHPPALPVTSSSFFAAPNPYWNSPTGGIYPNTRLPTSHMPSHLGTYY
The settings on record: protein: recombinant; tags: N-terminal GST; dsDNA, one strand shown. The procedure, abridged: as §1

Test [5] has as its target ELF1 (Homo sapiens, UniProt P32519 1-619). Particulars: protein: recombinant; tags: N-terminal GST; dsDNA, one strand shown. In a few lines: as §1
The target of test [6] is T5, EHF (Homo sapiens, UniProt Q9NZC4 1-300).
T5 sequence: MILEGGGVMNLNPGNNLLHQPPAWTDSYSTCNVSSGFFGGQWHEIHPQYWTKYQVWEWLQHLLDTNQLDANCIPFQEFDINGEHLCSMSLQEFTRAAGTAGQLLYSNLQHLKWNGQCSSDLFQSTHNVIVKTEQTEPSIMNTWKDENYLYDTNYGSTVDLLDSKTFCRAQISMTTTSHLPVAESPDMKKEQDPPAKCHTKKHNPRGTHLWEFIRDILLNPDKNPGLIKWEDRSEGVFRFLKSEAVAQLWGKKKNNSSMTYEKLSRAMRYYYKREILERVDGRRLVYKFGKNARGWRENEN
Particulars: protein: recombinant; tags: N-terminal GST; dsDNA, one strand shown. In a few lines: as §1

The target in test [7] is SPI1 (Homo sapiens, UniProt P17947 1-270). Particulars: protein: recombinant; tags: N-terminal GST; dsDNA, one strand shown. In a few lines: as §1
Test [8] has as its target SPIB (Homo sapiens, UniProt Q01892 1-262). Particulars: protein: recombinant; tags: N-terminal GST; dsDNA, one strand shown. In a few lines:
as §1

For test [9], the target named is T6, ELK3 (Homo sapiens, UniProt P41970 1-407).
T6 sequence: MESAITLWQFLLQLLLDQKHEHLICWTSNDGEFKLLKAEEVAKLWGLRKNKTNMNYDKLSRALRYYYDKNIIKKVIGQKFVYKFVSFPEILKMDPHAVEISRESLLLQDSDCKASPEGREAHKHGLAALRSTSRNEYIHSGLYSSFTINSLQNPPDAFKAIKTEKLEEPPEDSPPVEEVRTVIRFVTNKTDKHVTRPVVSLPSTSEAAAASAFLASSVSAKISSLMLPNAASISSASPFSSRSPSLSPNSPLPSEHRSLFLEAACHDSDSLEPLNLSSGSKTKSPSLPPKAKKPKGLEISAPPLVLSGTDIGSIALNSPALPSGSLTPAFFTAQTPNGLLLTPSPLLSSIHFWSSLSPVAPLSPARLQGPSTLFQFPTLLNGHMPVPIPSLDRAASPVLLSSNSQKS
Particulars: protein: recombinant; tags: N-terminal GST; dsDNA, one strand shown. The procedure, abridged:
as §1

In test [10] the target is T7, FEV (Homo sapiens, UniProt Q99581 1-238).
T7 sequence: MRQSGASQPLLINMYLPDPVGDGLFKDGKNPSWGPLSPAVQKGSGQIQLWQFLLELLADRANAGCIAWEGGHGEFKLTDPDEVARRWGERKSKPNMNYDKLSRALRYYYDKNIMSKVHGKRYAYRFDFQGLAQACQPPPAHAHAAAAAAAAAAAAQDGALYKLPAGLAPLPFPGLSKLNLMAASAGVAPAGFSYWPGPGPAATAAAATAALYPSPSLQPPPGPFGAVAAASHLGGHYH
Particulars: protein: recombinant; tags: N-terminal GST; dsDNA, one strand shown. The procedure, abridged:
as §1

The target of test [11] is ETV5 (Homo sapiens, UniProt P41161 1-510). The settings on record: protein: recombinant; tags: N-terminal GST; dsDNA, one strand shown. In a few lines:
as §1

The target in test [12] is HSF1 (Homo sapiens, UniProt Q00613 1-529). Particulars: protein: recombinant; tags: N-terminal GST; chain copies: 3; dsDNA, one strand shown. The procedure, abridged:
as §1

Test [13] concerns the target T8, SPIC (Homo sapiens, UniProt Q8N5J4 1-248).
T8 sequence: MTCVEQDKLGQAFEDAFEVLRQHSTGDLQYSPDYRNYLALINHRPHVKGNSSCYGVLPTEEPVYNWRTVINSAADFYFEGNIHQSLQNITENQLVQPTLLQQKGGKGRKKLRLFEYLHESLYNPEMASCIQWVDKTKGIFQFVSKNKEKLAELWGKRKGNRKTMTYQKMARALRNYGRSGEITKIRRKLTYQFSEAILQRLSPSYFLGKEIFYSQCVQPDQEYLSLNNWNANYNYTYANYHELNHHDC
The settings on record: protein: recombinant; tags: N-terminal GST; dsDNA, one strand shown. The procedure, abridged: as §1

The target of test [14] is ELF4 (Homo sapiens, UniProt Q99607 1-663). The settings on record: protein: recombinant; tags: N-terminal GST; dsDNA, one strand shown. In a few lines:
as §1

Test [15] addresses T9, ELK4 (Homo sapiens, UniProt P28324-2 1-405).
T9 sequence: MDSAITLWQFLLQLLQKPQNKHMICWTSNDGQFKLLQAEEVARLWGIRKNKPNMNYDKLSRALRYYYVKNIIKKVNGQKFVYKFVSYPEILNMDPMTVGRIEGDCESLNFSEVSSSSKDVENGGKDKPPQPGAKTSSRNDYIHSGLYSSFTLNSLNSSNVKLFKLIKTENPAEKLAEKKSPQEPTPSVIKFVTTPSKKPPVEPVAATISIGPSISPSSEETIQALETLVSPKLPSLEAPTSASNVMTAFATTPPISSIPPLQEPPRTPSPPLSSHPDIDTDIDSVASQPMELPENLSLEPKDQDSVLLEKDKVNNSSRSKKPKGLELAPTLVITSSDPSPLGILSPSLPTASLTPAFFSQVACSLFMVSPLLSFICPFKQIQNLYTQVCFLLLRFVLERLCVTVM
The settings on record: protein: recombinant; tags: N-terminal GST; dsDNA, one strand shown. In a few lines: as §1

Test [16] concerns the target T10, ETV2 (Homo sapiens, UniProt O00321 1-342).
T10 sequence: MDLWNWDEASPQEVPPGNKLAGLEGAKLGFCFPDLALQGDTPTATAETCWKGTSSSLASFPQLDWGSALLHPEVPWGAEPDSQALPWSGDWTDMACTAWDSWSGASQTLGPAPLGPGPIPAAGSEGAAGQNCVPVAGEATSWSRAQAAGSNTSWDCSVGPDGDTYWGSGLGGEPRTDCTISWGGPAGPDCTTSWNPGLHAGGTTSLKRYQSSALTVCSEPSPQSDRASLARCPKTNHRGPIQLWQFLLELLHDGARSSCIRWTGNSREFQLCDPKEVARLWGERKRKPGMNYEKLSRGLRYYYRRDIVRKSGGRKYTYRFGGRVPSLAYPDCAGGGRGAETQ
The settings on record: protein: recombinant; tags: N-terminal GST; dsDNA, one strand shown. The procedure, abridged:
as §1

In test [17] the target is T11, ELF3 (Homo sapiens, UniProt P78545 1-371).
T11 sequence: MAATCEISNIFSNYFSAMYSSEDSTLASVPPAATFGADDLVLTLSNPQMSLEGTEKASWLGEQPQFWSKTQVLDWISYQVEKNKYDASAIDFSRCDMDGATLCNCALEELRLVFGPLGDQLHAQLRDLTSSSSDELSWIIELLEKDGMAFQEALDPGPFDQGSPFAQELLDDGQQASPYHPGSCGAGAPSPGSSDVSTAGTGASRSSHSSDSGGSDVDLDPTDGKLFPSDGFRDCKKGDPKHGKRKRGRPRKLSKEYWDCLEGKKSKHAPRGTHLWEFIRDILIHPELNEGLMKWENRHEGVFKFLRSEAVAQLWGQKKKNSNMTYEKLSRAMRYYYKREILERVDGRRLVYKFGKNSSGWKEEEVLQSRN
The settings on record: protein: recombinant; tags: N-terminal GST; dsDNA, one strand shown. In a few lines: as §1

In test [18] the target is CRX (Homo sapiens, UniProt O43186 1-299). The settings on record: protein: recombinant; tags: N-terminal GST; dsDNA, one strand shown. The procedure, abridged: as §1
CRX, sequence (O43186 whole entry): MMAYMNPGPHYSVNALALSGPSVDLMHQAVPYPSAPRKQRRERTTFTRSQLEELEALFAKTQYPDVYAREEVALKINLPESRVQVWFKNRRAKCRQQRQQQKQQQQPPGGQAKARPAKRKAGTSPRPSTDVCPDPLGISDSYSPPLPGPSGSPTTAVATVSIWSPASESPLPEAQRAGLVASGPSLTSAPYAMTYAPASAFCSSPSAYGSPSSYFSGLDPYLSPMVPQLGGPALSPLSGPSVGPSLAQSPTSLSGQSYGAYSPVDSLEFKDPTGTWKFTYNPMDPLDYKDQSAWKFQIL
Test [19] addresses ETV1 (Homo sapiens, UniProt P50549 1-477). Particulars: protein: recombinant; tags: N-terminal GST; dsDNA, one strand shown. In a few lines: as §1

ELF1, sequence (P32519 whole entry): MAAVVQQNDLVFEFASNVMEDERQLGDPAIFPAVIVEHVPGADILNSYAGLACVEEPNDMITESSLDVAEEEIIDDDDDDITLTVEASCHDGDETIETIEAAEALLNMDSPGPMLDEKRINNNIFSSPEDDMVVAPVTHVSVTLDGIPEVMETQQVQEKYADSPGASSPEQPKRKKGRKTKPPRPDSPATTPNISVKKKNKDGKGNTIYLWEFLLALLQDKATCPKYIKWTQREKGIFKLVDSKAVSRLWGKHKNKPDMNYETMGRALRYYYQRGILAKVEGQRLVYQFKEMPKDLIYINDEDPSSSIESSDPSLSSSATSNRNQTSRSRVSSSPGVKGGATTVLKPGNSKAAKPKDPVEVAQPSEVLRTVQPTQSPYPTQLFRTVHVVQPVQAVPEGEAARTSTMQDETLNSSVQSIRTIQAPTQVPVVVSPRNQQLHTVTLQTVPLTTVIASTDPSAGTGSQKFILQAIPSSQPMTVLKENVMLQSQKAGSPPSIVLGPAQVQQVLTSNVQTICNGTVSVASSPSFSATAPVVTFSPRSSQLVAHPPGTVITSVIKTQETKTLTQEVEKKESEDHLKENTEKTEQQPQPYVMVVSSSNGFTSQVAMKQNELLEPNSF
ELF4, sequence (Q99607 whole entry): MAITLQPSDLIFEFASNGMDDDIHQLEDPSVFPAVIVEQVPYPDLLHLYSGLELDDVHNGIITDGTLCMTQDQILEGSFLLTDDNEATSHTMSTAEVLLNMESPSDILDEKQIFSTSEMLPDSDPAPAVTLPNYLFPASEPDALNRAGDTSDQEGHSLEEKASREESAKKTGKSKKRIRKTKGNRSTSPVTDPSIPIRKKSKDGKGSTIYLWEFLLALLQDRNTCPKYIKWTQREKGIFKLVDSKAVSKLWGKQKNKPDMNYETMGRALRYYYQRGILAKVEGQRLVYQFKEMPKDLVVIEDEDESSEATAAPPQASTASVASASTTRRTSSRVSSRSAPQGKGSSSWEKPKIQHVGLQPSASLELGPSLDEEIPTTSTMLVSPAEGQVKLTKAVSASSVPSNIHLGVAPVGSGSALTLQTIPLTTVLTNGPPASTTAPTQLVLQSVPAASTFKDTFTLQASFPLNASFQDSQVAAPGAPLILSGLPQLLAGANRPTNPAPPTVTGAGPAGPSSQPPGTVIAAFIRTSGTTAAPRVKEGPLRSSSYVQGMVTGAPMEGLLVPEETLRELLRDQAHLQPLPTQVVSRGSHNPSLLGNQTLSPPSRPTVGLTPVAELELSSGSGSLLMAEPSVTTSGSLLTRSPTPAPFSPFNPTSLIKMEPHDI
ETV5, sequence (P41161 whole entry): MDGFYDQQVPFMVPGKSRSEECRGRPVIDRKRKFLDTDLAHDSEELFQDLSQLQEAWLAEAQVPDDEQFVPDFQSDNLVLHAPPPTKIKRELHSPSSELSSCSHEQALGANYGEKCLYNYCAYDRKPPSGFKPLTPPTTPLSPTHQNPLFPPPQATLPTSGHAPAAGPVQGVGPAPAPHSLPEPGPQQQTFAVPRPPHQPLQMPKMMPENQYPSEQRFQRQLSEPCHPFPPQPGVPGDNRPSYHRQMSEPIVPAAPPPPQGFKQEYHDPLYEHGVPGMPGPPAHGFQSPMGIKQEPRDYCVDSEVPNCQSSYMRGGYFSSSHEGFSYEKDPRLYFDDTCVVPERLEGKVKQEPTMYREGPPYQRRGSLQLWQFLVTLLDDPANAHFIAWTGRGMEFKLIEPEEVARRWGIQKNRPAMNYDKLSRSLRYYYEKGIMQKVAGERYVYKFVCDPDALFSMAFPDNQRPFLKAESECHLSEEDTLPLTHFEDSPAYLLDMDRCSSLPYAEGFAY
HSF1, sequence (Q00613 whole entry): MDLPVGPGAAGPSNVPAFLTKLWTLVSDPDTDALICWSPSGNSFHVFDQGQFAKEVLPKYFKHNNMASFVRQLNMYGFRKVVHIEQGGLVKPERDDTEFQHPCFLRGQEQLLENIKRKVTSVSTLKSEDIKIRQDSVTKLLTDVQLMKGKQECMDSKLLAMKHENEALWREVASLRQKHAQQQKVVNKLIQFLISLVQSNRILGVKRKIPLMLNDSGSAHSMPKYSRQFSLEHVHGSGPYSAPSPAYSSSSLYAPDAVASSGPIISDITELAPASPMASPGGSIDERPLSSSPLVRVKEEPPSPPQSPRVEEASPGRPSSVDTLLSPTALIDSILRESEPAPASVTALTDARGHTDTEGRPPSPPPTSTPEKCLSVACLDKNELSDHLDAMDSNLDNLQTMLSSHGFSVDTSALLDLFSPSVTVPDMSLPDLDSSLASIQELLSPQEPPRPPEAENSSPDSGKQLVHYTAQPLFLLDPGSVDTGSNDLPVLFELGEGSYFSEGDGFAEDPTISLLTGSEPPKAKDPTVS
ETV1, sequence (P50549 whole entry): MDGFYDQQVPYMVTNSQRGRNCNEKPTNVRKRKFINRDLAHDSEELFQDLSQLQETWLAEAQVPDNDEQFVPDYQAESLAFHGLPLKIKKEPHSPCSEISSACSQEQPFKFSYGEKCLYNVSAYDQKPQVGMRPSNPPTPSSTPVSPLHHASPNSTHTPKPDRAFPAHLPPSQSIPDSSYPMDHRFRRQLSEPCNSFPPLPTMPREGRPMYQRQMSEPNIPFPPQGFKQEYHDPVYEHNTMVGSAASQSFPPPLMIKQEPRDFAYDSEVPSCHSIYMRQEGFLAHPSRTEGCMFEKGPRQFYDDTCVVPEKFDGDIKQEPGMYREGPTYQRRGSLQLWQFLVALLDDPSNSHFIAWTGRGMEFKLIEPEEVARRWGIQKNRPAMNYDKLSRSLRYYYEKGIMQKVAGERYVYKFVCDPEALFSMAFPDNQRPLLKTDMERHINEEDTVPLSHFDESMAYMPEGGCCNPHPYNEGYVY
SPIB, sequence (Q01892 whole entry): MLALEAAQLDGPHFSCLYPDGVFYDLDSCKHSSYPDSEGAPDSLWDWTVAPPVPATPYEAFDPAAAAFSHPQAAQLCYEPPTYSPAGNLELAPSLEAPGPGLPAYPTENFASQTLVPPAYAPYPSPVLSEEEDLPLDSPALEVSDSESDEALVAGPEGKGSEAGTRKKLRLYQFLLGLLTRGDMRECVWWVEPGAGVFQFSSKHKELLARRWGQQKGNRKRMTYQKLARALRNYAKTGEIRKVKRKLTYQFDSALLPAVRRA

As to AAGCTT, the binding signal in test [1] was 1.31 fold enrichment (6-mer frequency, TF over GST control); in [2], 1.33 fold enrichment (6-mer frequency, TF over GST control); in test [3] it was 1.22 fold enrichment (6-mer frequency, TF over GST control); in test [4] it was 1.33 fold enrichment (6-mer frequency, TF over GST control); in [5], 1.2 fold enrichment (6-mer frequency, TF over GST control); in test [6], 1.26 fold enrichment (6-mer frequency, TF over GST control). For the same sequence, the binding signal in test [7] was 1.23 fold enrichment (6-mer frequency, TF over GST control); in [8], 1.32 fold enrichment (6-mer frequency, TF over GST control); in test [9], 1.31 fold enrichment (6-mer frequency, TF over GST control); in test [10], 1.16 fold enrichment (6-mer frequency, TF over GST control); in test [11] it was 1.25 fold enrichment (6-mer frequency, TF over GST control); in test [12] it was 1.84 fold enrichment (6-mer frequency, TF over GST control). Besides, the binding signal in [13] is 1.24 fold enrichment (6-mer frequency, TF over GST control); in [14], 1.25 fold enrichment (6-mer frequency, TF over GST control); in test [15], 1.39 fold enrichment (6-mer frequency, TF over GST control); in [16] it was 1.31 fold enrichment (6-mer frequency, TF over GST control); in test [17], 1.29 fold enrichment (6-mer frequency, TF over GST control); in [18], 2.33 fold enrichment (6-mer frequency, TF over GST control). The binding signal in test [19] is 1.31 fold enrichment (6-mer frequency, TF over GST control).
